Screening data as filed in PubChem.
IMPase Li inh: qHTS Assay for Identifying the Cell-Membrane Permeable IMPase Inhibitors: Potentiation with Lithium; 210,000 tested, 0.35% active; Potency, µM (series often up to 59.4 µM), for the others: at the highest dose activity, negative = IMPase inhibition, most hits filed as inhibitors; CHO-M1 cells, IP1 TR-FRET (IP-One), carbachol + lithium; AID 1457, 2008;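 note: IP1 builds up when IMPase is blocked and the TR-FRET signal falls; potency is the fitted concentration of half-maximal effect; plate controls were basal vehicle for no effect and high inhibitor control for full effect; nearly all actives have a fitted effect of over 50% in size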
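IP1 accumulation measured by competitive TR-FRET in lysed CHO-M1 cells after 30 min compound exposure at 37C, with a small lithium addition to potentiate weak responses. Hill-equation AC50 from ratio and donor-channel data.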
15-hLO-2 inh: qHTS Assay for Inhibitors of 15-hLO-2 (15-human lipoxygenase 2); Polyunsaturated fatty acid lipoxygenase ALOX15B (Homo sapiens), O15296; purified 15hLO-2, xylenol orange hydroperoxide absorbance; Potency, µM (titrated, usually from 57.1 µM), for the others: top-dose activity change, negative = inhibition, most hits filed as inhibitors; 110,000 tested, 0.56% active; AID 881, 2007; note: potency is the fitted concentration of half-maximal effect; nearly all actives have a fitted effect of over 60% in size
Target sequence (O15296 whole entry, looked up): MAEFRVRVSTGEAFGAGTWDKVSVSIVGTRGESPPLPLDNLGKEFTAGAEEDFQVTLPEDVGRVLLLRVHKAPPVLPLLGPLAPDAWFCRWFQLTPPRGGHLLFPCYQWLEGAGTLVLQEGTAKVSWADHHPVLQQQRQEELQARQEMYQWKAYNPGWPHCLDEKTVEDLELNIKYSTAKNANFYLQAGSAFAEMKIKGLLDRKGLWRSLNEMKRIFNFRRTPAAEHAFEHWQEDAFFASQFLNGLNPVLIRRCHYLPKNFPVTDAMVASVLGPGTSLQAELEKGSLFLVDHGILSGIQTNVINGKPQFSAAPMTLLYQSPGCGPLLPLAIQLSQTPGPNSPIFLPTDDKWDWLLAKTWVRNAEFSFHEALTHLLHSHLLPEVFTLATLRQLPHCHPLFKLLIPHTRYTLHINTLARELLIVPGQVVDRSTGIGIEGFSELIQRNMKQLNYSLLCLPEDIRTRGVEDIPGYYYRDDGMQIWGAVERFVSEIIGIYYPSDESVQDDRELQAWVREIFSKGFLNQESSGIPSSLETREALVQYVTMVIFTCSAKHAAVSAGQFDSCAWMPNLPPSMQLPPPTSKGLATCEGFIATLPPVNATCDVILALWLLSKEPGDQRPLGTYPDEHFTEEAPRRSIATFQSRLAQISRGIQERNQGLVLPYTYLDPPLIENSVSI
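Screening format was qHTS against 50 nM purified 15hLO-2 in Hepes pH 7.5 with detergent. Activity follows hydroperoxide formation from 45 uM arachidonic acid, measured as 573:405 nm absorbance ratio of the ferric-xylenol orange complex.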
PNC assembly inh: High Content Assay for Compounds that inhibit the Assembly of the Perinucleolar Compartment | activity change (PNC), negative = inhibition, % at 10 µM | PC3M PTB-GFP, PNC prevalence imaging, 16 h; active compounds read low | AID 2417, 2010 | 140,000 tested, 3.1% active;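 active = readout at or below -70, meaning at least 70% loss of cells showing the perinucleolar compartment, a nuclear body marking cancer cells; inconclusive = readout between -30 and a set limit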;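 note: plate controls were DMSO wells for no effect and camptothecin positive control wells for full effect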
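Compounds are pinned in duplicate onto adhered PC3M cells stably expressing GFP-tagged PTB and incubated 16 h at 37 C. Cells are then fixed, nuclei stained with Hoechst, and PNC-positive cells counted.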
HPGD inh: qHTS Assay for Inhibitors of HPGD (15-Hydroxyprostaglandin Dehydrogenase); 15-hydroxyprostaglandin dehydrogenase [NAD(+)] (Homo sapiens), P15428; purified HPGD, NADH fluorescence kinetic, PGE2 substrate; Potency, µM, inactives show top-dose activity change, negative = inhibition, most hits filed as inhibitors; 150,000 tested, 4.3% active; AID 894, 2007; active = well fitted inhibition curve with a large enough effect, not every such curve was filed as active; inconclusive = small, poorly fitted or top-dose-only effect, or another doubt; inactive = no such curve, though single readings can be large or run the other way; note: potency is the fitted concentration of half-maximal effect
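20 nM HPGD preincubated 15 min at room temperature with compound in 50 mM Tris-HCl pH 8, 0.01% Tween 20. Started with 1 mM NAD+ and 30 uM prostaglandin E2; NADH fluorescence (360/450 nm) read 5 times over 30-s intervals, last minus first.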
ALOX12 inhib: qHTS Assay for Inhibitors of 12-hLO (12-human lipoxygenase) | Polyunsaturated fatty acid lipoxygenase ALOX12 (Homo sapiens), P18054 | 150,000 tested, 0.12% active | purified 12-hLO, xylenol orange hydroperoxide absorbance | Potency, µM (series often up to 57.1 µM), for inactives: top-dose activity change, negative = inhibition, most hits filed as inhibitors; note: potency is the fitted concentration of half-maximal effect; nearly all actives have a fitted effect of over 55% in size
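Purified human 12hLO (150 nM final) was preincubated with compounds for 15 min at room temperature in 25 mM Hepes pH 7.0, 0.01% Triton X-100, then reacted with 40 uM arachidonic acid for 30 min. Hydroperoxide was detected with ferrous iron/xylenol orange.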
IMPase inh: qHTS Assay for Identifying the Cell-Membrane Permeable IMPase Inhibitors. CHO-M1 cells, IP1 accumulation, HTRF TR-FRET ratio. inhibition (IP1 accumulation), % at 46.1 µM. AID 901, 2007. Inositol monophosphatase 1 (Rattus norvegicus), P97697. 120,000 tested, under 10 active; active = well fitted curve in the direction sought with a large enough effect in the signal ratio, not every such curve was filed as active; inconclusive = small, poorly fitted or top-dose-only effect, or a change in a side signal; inactive = no such curve, though single readings can be large or run the other way; the % refers to the signal ratio;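 note: cells stimulated with carbachol in lithium chloride buffer; plate controls were DMSO basal wells for no effect and reference inhibitor wells for full effect; higher means more IMPase inhibition seen as more IP1 and lower FRET ratio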
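Carbachol-driven Gq signalling in CHO-M1 cells (2000/well) generates IP1. Compounds that block IMPase raise IP1 and so reduce the FRET signal from Eu-anti-IP1 and d2-IP1 after a 10 min room-temperature lysis.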
The depositor's hits bear a star; u = inconclusive; x = no result given; [ ] = another dose, or the depositor's remark. The list is not random: actives were taken first. Their share in the collection is about 5.4%. Unless noted, calls come from the whole dose curve; as a rule, active = well fitted curve in the direction sought with a large enough effect; inconclusive = small, poorly fitted or top-dose-only effect, or another doubt; inactive = no such curve, though single readings can be large; an effect the other way counts as inactive or inconclusive. Unless noted, % is set by controls: 0 for no effect and ±100 for the full control effect.

SMILES	IMPase Li inh	15-hLO-2 inh	PNC assembly inh	HPGD inh	ALOX12 inhib	IMPase inh
CC(=O)Nc1nnc(Cc2ccccc2)s1	6.5%[38.3 µM]	15.3%	-13.3	-12.8%	-2.6%	-10.3
Cc1ccc(Cn2nnc3c(=O)[nH]c(C(=O)NCc4ccco4)nc32)cc1	-5.9%[38.3 µM]	-4.6%	31.5	-25.4%	-7.1%	-12.3
CC1(C)O[C@H]2OC([C@H](O)CON3C(=O)c4ccccc4C3=O)[C@H](O)[C@H]2O1 (stereo not given in full)	4.7%	x	40.3	15.8µM*	-5.9%	x
C=CC1=C(C(=O)O)N2C(=O)[C@@H](NC(=O)C(N=O)c3csc(N)n3)[C@H]2SC1 (stereo not given in full)	-22.5%	12.3%[0.0915 µM]	x	u	-2.7%[0.00818 µM]	x
O=C(CSc1nc2c(c(C(F)(F)F)n1)CCc1ccccc1-2)NCc1ccc(F)cc1	0.7%	x	-118.9*	-8.4%	-4.4%	0.1
O=c1cc(-c2cccc(O)c2)oc2cc(O)ccc12	9.5%	-4.2%	x	u	-0.6%	8.4
COC(=O)c1[nH]c2c(c1C)C(=O)CC(c1ccccc1)C2 (stereo not given)	14.8%[38.3 µM]	-2.3%	-110.9*	-5.7%	2.8%	4.5
O=C(NCCOC(=O)c1ccc(C(=O)OCCNC(=O)c2ccccc2)o1)c1ccccc1	-11.8%[38.3 µM]	-6.5%	-9.6	7.94µM*	-8.5%	-9.1
CC1CCc2c(C(=O)NCC3CCCO3)csc2C1 (stereo not given)	u	-10.3%	-10.8	7.94µM*	-5.3%	4.1
Cc1cc(OCCCC(=O)N2CCCCC2)cc(C)c1Cl	58.6%[38.3 µM]	7.1%	u	7.94µM*	-2.9%	12.1
COc1ccc(C(=O)c2ccc(N(C)C)cc2)c2ccccc12	5.5%	x	-96.6*	-4.7%	-1.1%	-5.7
O=C(c1ccc(-n2cccc2)cc1)N1CCN(Cc2ccccc2)CC1	0.6%[38.3 µM]	x	23.9	-11.7%	9.6%	4.8
Cc1ccc(/C=N/n2c(-c3cccs3)n[nH]c2=S)cc1	12.4%[38.3 µM]	u	60.2	4.47µM*	-11.8%	3.3
O=C1C=CC(=O)C(C2=C3C(=O)N(CCc4ccccc4)CC(=O)N3CCC2)=C1	26.8%	x	49.1	1.58µM*	-8.3%	x
COc1cc(C2CC(=O)Nc3cc4c(cc32)OCCO4)cc(OC)c1O (stereo not given)	x	x	x	x	x	2.1
CS(=O)(=O)Nc1cccc(-c2nc(NCc3ccccc3)c3ccccc3n2)c1	24.8%	-0.2%	x	x	x	x
COc1ccc2cc(C(=O)Nc3ccc(O)cc3)sc(=O)c2c1OC	8.3%	x	30.6	25.1µM*	-4.9%	x
Cc1ccc2nc(N3C(=O)C(O)=C(C(=O)c4ccc(C)o4)C3c3cccc(O)c3)sc2c1 (stereo not given)	8.91µM*	x	x	x	x	x
CCN(CC)C1=CC(=O)OC12CCCCC2	-0.2%[38.3 µM]	41.5%	23.3	35.5µM*	-2.7%	10.5
CCn1c(CC(=O)Nc2cccc(OC)c2)nnc1SCC(=O)N1CCN(c2ccccc2)CC1	13.3%[38.3 µM]	3.2%	-85.4*	0.7%	-4.1%	-11.0
COC(=O)C1CCN(C(=O)C(C)Oc2ccc(Cl)cc2Cl)CC1 (stereo not given)	47.5%[38.3 µM]	-4.6%	-86.7*	-26.5%	-13.3%	-0.9
NC1=N[C@H](c2ccc(Cl)cc2)N(c2ccc(S(N)(=O)=O)cc2)C(N)=N1	1.9%	0.5%[11.4 µM]	x	0.4%	3.1%[11.4 µM]	x
COc1cccc(NC(=O)Cc2nnc(SCCOc3ccccc3)n2C)c1	23.0%[38.3 µM]	3.8%	7.7	-2.8%	-1.8%	4.2
CCOc1ccc(N2C(=O)CC(N3CCN(C(=O)CN4CCCC4)CC3)C2=O)cc1 (stereo not given)	-4.2%[38.3 µM]	-3.8%	-113.7*	-7.1%	0.6%	3.9
O=C(/C=C/c1ccccc1)NCCSCc1ccc(Cl)cc1	6.3%	x	-5.0	-11.0%	-1.8%	x
SMILES	IMPase Li inh	15-hLO-2 inh	PNC assembly inh	HPGD inh	ALOX12 inhib	IMPase inh
Cc1cc2cc3c(cc2nc1SCC(=O)N1c2ccccc2CC1C)OCO3 (stereo not given)	11.0%	x	-100.0*	-29.5%	-6.4%	-6.6
c1ccc(CN=C2NN=C(c3cc4ccccc4o3)CS2)cc1	8.5%	x	-11.1	15.8µM*	-2.0%	x
C=CCC(C)(O)c1ccccc1 (stereo not given)	13.2%	x	x	-13.9%	x	x
Cc1ccc(-c2nc3ccccc3s2)cc1NC(=O)c1ccc2c(c1)OCO2	11.2µM*	5.0%	6.2	u	-3.9%	-12.5
CCOC(=O)c1ccc(CNC(=O)C2CCCCC2C(=O)OCC(F)(F)F)o1 (stereo not given)	1.6%[38.3 µM]	x	59.1	-8.5%	2.5%	u
CCOC(=O)C1CCCN(c2nc3ccccc3nc2C(C#N)C(=O)OCC)C1 (stereo not given)	7.5%[38.3 µM]	-18.5%	4.3	-7.5%	-22.0%	-1.1
Cc1cc(C)c2nc(C)cc(Nc3cccc(C(=O)O)c3)c2c1	x	x	x	x	x	-6.1
COc1ccc(-c2nn(CCC(=O)O)cc2/C=C2\SC(N)=NC2=O)cc1OC	0.3%	x	-24.6	3.16µM*	-0.6%	-1.9
CN=C(NC#N)NCCSC[C@H]1N=CN=C1C	-12.8%	3.4%[25.6 µM]	x	-5.3%	-1.0%[25.6 µM]	-5.3[20.6 µM]
O=C(Cc1ccccc1)Nc1sc2c(c1C(=O)Nc1ccc(Br)cc1)CCCC2	x	x	x	x	x	2.7
Brc1ccc(-c2cn3nc4c(nc3n2)CCCC4)cc1	24.2%[38.3 µM]	-22.4%	-99.8*	u	-6.9%	-0.5
Cc1cc(C)nc(NS(=O)(=O)c2ccc(NC(=O)C3(c4ccccc4)CCCC3)cc2)n1	x	x	-115.2*	x	-0.9%	7.3
Cn1nc(-c2ccc(C(=O)Nc3ccc(F)cc3)cc2)c2ccccc2c1=O	12.0%	x	x	x	x	-3.5
Cn1cccc1C(=O)N1CCC2(CCCN(C(c3ccccc3)c3ccccc3)C2)CC1	27.1%	-5.0%	x	-11.2%	-6.6%	x
CC(Oc1ccc(Cl)cc1Cl)C(=O)NC1CCSC1=O (stereo not given)	29.9%[38.3 µM]	2.7%	11.9	14.1µM*	-0.1%	-4.2
COc1ccccc1N1CCN(S(=O)(=O)c2ccc3c4c(cccc24)C(=O)N3C)CC1	20.9%[38.3 µM]	6.7%[2.29 µM]	-25.5	-9.6%	0.5%	-2.3
COC(=O)c1ccc(CSc2ncnc3c2nnn3-c2ccc(F)cc2)o1	20.0%[38.3 µM]	-4.6%	-25.7	7.08µM*	-5.7%	6.7
COc1ccccc1CNc1ncnc2ccc(-c3cccc(C#N)c3)cc12	24.1%	45.8%	x	x	x	x
